# High-throughput results (PubChem BioAssay)
# The entries come from a sample that favours hits as a whole.
# Dicer inh = inhibitors of human Dicer processing of pre-microRNA. z-score at 25 µM. Q9UPY3. 6% of 47,000 active. cat-ELCCA pre-miR-21 Dicer processing, chemiluminescence; hits give high values. AID 1347074; in the data active = z-score above about 3, passing the limit was not always enough;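 also: higher signal means more uncleaved substrate so more Dicer inhibition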
# Target sequence (Q9UPY3 whole entry, looked up): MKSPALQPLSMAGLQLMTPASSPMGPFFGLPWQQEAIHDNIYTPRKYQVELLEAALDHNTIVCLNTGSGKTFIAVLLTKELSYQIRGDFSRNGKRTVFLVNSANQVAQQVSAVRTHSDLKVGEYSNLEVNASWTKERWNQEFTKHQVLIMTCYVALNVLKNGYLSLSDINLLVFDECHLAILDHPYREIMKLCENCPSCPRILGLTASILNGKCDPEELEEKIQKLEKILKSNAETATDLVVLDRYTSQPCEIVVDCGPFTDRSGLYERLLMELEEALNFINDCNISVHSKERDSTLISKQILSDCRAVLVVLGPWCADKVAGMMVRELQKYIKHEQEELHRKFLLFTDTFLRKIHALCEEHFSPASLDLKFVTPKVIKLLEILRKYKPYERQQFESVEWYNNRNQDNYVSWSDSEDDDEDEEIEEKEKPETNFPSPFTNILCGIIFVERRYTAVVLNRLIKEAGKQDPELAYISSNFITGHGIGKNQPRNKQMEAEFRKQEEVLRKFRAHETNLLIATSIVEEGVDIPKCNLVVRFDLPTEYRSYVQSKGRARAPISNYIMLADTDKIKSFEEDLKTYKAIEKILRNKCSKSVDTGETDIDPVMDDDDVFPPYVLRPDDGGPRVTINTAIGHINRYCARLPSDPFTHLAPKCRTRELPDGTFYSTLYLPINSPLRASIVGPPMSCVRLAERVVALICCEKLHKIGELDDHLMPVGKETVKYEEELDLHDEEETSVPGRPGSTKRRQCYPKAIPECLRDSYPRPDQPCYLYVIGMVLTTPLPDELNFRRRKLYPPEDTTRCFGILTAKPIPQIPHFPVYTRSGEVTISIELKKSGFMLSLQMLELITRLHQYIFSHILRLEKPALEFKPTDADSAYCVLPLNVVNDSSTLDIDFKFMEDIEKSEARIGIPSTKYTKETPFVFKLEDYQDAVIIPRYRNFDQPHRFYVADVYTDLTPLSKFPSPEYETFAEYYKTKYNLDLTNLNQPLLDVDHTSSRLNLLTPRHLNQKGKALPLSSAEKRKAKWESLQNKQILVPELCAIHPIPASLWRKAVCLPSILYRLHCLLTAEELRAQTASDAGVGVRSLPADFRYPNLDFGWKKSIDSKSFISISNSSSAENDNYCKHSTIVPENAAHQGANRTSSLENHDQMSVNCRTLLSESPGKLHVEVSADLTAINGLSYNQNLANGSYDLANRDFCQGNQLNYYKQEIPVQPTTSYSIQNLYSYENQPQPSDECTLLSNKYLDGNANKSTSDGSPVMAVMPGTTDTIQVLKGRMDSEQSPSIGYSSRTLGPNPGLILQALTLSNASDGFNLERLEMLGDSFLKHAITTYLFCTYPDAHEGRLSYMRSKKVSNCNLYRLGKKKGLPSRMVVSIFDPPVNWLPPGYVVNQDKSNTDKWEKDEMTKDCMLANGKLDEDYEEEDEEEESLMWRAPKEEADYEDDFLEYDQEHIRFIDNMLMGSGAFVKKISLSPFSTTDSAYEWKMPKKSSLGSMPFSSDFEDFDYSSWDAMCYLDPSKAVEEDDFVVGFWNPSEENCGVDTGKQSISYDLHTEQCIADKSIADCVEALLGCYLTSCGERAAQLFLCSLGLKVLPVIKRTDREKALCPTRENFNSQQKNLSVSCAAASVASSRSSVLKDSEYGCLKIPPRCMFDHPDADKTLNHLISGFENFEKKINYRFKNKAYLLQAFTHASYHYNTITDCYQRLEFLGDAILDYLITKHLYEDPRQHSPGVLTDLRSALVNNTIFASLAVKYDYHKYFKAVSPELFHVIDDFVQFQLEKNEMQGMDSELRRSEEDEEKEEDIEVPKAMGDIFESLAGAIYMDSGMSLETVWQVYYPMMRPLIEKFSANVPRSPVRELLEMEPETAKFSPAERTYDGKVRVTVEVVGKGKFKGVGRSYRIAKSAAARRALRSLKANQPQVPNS
# A number is an active result; 0 = inactive.
SMILES,Dicer inh
Cc1cccc(Cl)c1NC(=O)CC#N,3.9
Cc1cc(C)c(C#N)c(OC(=O)c2c(F)cccc2F)n1,71
COc1ccc2c(c1)C(=O)N(c1ccc(C)cc1)C(=O)C2,0
COc1ccc(C(=O)NNC(=O)c2scc(Br)c2OC)cc1,0
Cn1c(C(F)(F)F)nc2ccccc21,0
CCOC(=O)C1=C(C)NC2=C(C(=O)CC(c3ccccc3)C2)C1c1ccc(O)c(OCC)c1 (stereo not given),0
CC(C)CC(NC(=O)OC(C)(C)C)C(=O)NCc1ccccc1 (stereo not given),0
CCOC(=O)c1oc2ccccc2c1CSc1ccccn1,0
O=S(=O)(Nc1cccc2cccnc12)c1ccccc1,7.7
CCCc1c(O)ccc2c(=O)cc(C(=O)OC)sc12,0
COC(=O)C1=C(C)NC2=C(C(=O)CC(c3ccccc3OC)C2)C1c1cccc(OC)c1OC (stereo not given),0
CCC(=O)c1cc(OC)c(OC)cc1OC,0
Cc1c(S(=O)(=O)c2ccc(Cl)cc2)csc1C(=O)Nc1ccc(N2CCOCC2)c(Cl)c1,0
CC1=C(C(=O)OCC2CCCO2)C(c2coc3ccc(Cl)cc3c2=O)C2=C(CC(C)(C)CC2=O)N1 (stereo not given),3.19
O=C(NCCCn1ccnc1)C1CC(c2cccc(Br)c2)=NO1 (stereo not given),3.5
CN(C)c1ccc(-c2nc3n(n2)C(c2cccnc2)C2=C(CCCC2=O)N3)cc1 (stereo not given),0
COc1ccc(Oc2c(C(F)(F)F)oc3cc(OC(=O)c4cccs4)ccc3c2=O)cc1,0
CC1CCN(C(=O)CCSc2nc(-c3ccco3)cc(C(F)(F)F)n2)CC1,0
CC(C)c1ccc(Nc2nc3cccnc3s2)cc1,0
O=C(CSc1nc2ccccc2nc1N1CCOCC1)N1CCOCC1,4.94
CC1CC(C)(C)N(C(=O)Nc2cccc(Cl)c2)c2ccccc21 (stereo not given),6.64
O=S(=O)(c1ccccc1)c1csc(S(=O)(=O)N2CCCN(c3ccc(C(F)(F)F)cn3)CC2)c1,0
CNC(=O)n1nc(C)c(Cc2csc3ccc(Cl)cc23)c1C,0
COC(=O)C1C(=O)CC(C)(O)C(C(=O)OC)C1c1ccc(O)c(OC)c1 (stereo not given),0
Cn1c(=O)[nH]c(=O)c2c1nc(NCCO)n2CC(O)COc1ccccc1 (stereo not given),0
SMILES,Dicer inh
COc1ccccc1N1CCN(S(=O)(=O)c2ccc3[nH]c(=O)[nH]c3c2)CC1,3.05
O=C1CC(/C=C/c2ccccc2)(Nc2ccc(S(=O)(=O)N3CCOCC3)cc2)C(=O)N1C1CCCCC1 (stereo not given),0
CCNc1nc(C(=O)O)nc(N2CCOCC2)n1,0
CCOC(=O)c1cnc2cc(Cl)c(F)cc2c1OCC,0
COc1ccc(-c2csc(Nc3ccc(C)cn3)n2)cc1OC,0
Cc1ccc(S(=O)(=O)N2CCN(S(=O)(=O)c3ccc(C)c(C)c3)C(C)C2)cc1C (stereo not given),0
O=C(CSc1nc2ccccc2c(=O)n1Cc1ccco1)c1ccccc1,0
CCc1ccc(S(=O)(=O)Nc2ccc3oc(=O)sc3c2)cc1,7.9
Cc1ccc(Oc2coc3cc(O)ccc3c2=O)cc1,0
N=C1C(=S)N(c2ccc(Cl)c(Cl)c2)C(=O)N1c1ccc(Cl)c(Cl)c1,0
CC(=O)Oc1ccc2oc(C)c(C(=O)OC(C)C)c2c1,0
N#Cc1nc(COc2ccccc2Cl)oc1N1CCCC1,0
O=C(ON/C=N/c1ncc(-c2ccc(Br)s2)s1)c1ccc(Cl)cc1,0
c1ccc(-c2cc(C3=Nn4c(nnc4-c4cccs4)SC3)on2)cc1,0
CCCCC(=O)N(c1ccc2oc(=O)sc2c1)S(=O)(=O)c1cc(OC)ccc1OC,5.22
CC1=C(C(=O)OCCOC(C)C)C(c2ccc(F)cc2)C2=C(CC(c3cccs3)CC2=O)N1 (stereo not given),0
CC1CCN(Cc2nc3c(c(=O)n(C)c(=O)n3C)n2CC(=O)C(C)(C)C)CC1,0
Cc1c(NC(=O)CSc2nnc3c4ccccc4n(C)c3n2)c(=O)n(-c2ccccc2)n1C,3.23
CCOC(=O)C(C(=O)C(F)(F)F)C(NC(N)=S)c1ccco1 (stereo not given),0
COc1ccc(-n2c(CCC(=O)O)ccc2-c2cccs2)cc1,0
O=C(Nc1c(-c2ccccc2)nc2ccc(Cl)cn12)c1ccco1,0
O=c1[nH]cnc2c(Br)cc(Br)cc12,0
O=C(O)c1ccccc1SC1CC(=O)N(c2ccccc2Cl)C1=O (stereo not given),0
O=C(Cc1cccc(Cl)c1)c1ccc(O)cc1O,0
CCC(C)NC(=O)CN1C(=O)c2cccc3cccc1c23 (stereo not given),0
CCCCN1Cc2c(n(CC(=O)c3ccccc3)c3cc(-c4ccccc4)nn3c2=O)C1=O,3.1
Cc1cccc(NS(=O)(=O)c2ccc3c4c(cccc24)C(=O)N3)c1C,0
COC(=O)c1ccc(C2NC(=O)CS2)cc1 (stereo not given),0
Cc1oc2ccc(NS(=O)(=O)c3ccccc3)cc2c1C(=O)O,3.44
NNC(=S)Nc1cc(C(F)(F)F)ccc1Cl,0
